From PubChem BioAssay
Shiga inhibitor: blocks Shiga toxin action in Vero cells | Vero cells, Shiga toxin protein synthesis inhibition reporter | inhibition, % at 38.7 µM | 290,000 compounds, 9.2% hits | AID 2315; in the data active means inhibition mostly above about 28%, no sharp cut-off; inactive means mostly below about 43%; further: 0% is about no effect
LmPK inh: LmPK (Leishmania mexicana) enzyme inhibition | purified LmPK, Kinase-Glo ATP luminescence, 1 h | Potency, µM (highest dose often 57.5 µM), for the others: at the highest dose activity change, negative = inhibition, hits mostly inhibitors | 290,000 compounds, 0.37% hits; further: potency means the concentration at half of the fitted maximal effect; on the % scale 0 is the no-effect control and ±100 the full control effect
Target sequence (Q27686 whole entry, looked up): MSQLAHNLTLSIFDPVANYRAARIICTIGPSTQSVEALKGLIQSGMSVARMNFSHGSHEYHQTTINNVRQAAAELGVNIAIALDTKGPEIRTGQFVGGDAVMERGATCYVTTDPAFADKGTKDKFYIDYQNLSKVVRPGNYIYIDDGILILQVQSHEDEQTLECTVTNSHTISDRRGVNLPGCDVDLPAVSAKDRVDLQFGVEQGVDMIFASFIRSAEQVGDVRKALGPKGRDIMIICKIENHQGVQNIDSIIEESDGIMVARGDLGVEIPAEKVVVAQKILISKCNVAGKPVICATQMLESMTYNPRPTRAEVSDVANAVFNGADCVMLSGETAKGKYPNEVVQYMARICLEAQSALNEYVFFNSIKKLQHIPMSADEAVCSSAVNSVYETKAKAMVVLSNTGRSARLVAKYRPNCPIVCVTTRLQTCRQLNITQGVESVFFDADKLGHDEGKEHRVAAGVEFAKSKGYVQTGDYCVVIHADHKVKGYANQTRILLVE
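Pyruvate kinase activity monitored as ATP production (luciferase luminescence). Conditions: 0.1 nM enzyme, 0.5 mM PEP, 0.1 mM ADP, 1 h, RT; normalized against uninhibited and no-enzyme wells.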
Cycloheximide cs: counter-screen hit for Shiga toxin inhibitors, cycloheximide; cell reporter, cycloheximide protein synthesis inhibition counterscreen; max response, %; 300,000 compounds, 12% hits; AID 2314; in the data active means max response mostly above about 13%, no sharp cut-off; inactive means mostly below about 14%; further: read at 38.3 µM for the half of the compounds with a filed dose; 0% is about no effect
Pf growth 96h: inhibits malaria parasite growth, 96 h. Potency, µM (doses to about 28.7 µM), for inactives: top-dose activity change, negative = inhibition, actives largely listed as inhibitors. 320,000 compounds, 6.9% hits. AID 504834. P. falciparum luciferase reporter growth, 96 h; further: potency means the concentration at half of the fitted maximal effect; on the % scale 0 is the no-effect control and ±100 the full control effect
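Luminescence readout: decreased luciferase signal marks inhibited growth of reporter-expressing P. falciparum in infected red cells (2% hematocrit, 0.05% parasitemia final), exposed to compound two generations (96 h, 37 C, 5% CO2).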
Pf growth 48h: P. falciparum growth inhibition at 48 hours (one generation); P. falciparum luciferase growth in erythrocytes, 48 h; Potency, µM (doses to about 28.7 µM), for the others: at the top dose activity change, negative = inhibition, actives largely listed as inhibitors; 310,000 compounds, 5.9% hits; further: potency means the concentration at half of the fitted maximal effect; on the % scale 0 is the no-effect control and ±100 the full control effect
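In quantitative HTS format, infected erythrocytes bearing luciferase-reporter parasites were treated for a single generation at 37 C. Luminescence after adding detection reagent served as the growth measure.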
Starred values were filed as active, the others as inactive; i = inactive; ? = inconclusive; / = no result shown; [ ] = remark or other dose. The list is not random: actives were taken first. Their share in the collection is about 22%. Unless noted, the call rests on the fitted dose curve; in most records, active means well fitted inhibition curve with a large enough effect; inconclusive means small, poorly fitted or top-dose-only effect, or another doubt; inactive means no such curve, though single readings can be large or run the other way.

SMILES	Shiga inhibitor	LmPK inh	Cycloheximide cs	Pf growth 96h	Pf growth 48h
COCC(=O)Nc1ccc(Br)c(C)c1	36	-2%	-3	-3%	11%
CCN1/C(=C/C=C/c2sc3ccccc3[n+]2CC)Sc2ccccc21	/	/	/	0.15µM*	0.33µM*
COc1ccc(NC(=O)c2c(-c3ccccc3)noc2C)c(OC)c1	-15	7%	-4	?	/
CCN(CC)C(=O)CSc1nnc(-c2ccccn2)n1Cc1ccccc1	-5	-2%	-2	2%	-15%
CCCCCCn1c(SCCCC)nc2c1c(=O)[nH]c(=O)n2C	-6	0%	-1	3.3µM*	?
CCOC(=O)N1CCN(C(=O)CC(C(=O)N2CCc3ccccc32)n2ccnc2)CC1 (stereo not drawn)	2	0%	-8	19%	0.033µM*
CSc1nnc([C@H](Cc2c[nH]c3ccccc23)NC(=O)OC(C)(C)C)o1	65*	1%	26*	12%	-6%
CCOC(=O)Cc1csc(NS(=O)(=O)c2ccc(OC)cc2)n1	3	-3%	-3	-44%[5.75 µM]	6%
CCCCN1CN(Cc2ccccc2)CNC1=S	-2	2%	-3	9.3µM*	-20%
CC(OC(=O)c1ccc(Cl)c(S(N)(=O)=O)c1)C(=O)NCc1ccc2c(c1)OCO2 (stereo not drawn)	/	/	/	-2%	1%
CS(=O)(=O)N(Cc1ccccc1)c1ccc(C(=O)Nc2ccccc2Sc2ccccc2)cc1	6	-2%	0	15µM*	12µM*
Cc1c(Cl)c([N+](=O)[O-])nn1CC(=O)N1CCN(Cc2ccccc2)CC1	-13	3%	-2	0%	8%
CCOc1ccc(C(=O)N/N=C/c2ccccc2[N+](=O)[O-])cc1	102*	-5%	73*	335%	292%
CCCCCCNc1c([N+](=O)[O-])c(=O)sc2ccccc12	-2	-6%	12	-10%	7.4µM*
Cc1ccc(NC(=O)N2CCC(NC(=O)c3cccc(C)c3)CC2)cc1	3	-6%	1	10µM*	?
Cc1cc2c(C)nc(N/N=C/c3ccc(F)cc3)nc2o1	25	0%	18*	60%	46%
CCOc1ccc(CC2NCCc3cc(OCC)c(OCC)cc32)cc1OCC (stereo not drawn)	-18	1%	0	?	12µM*
NS(=O)(=O)c1ccc(NC(=S)Nc2ccn(Cc3cccc4ccccc34)n2)cc1	-3	1%	-6	0%	?
Cc1c(NC(=O)OCCNC(=O)COc2c(Cl)cccc2Cl)sc(=S)n1C	-5	1%	4	9.3µM*	?
O[C@@H]([C@H](O)[C@H](O)CBr)[C@H](O)CBr	/	/	/	-20%	-12%
Cc1ccc(N)cc1N	/	/	/	?	19%
Cc1cc(C(=O)NCCCN2CCOCC2)n(-c2ccccc2)n1	15	1%	1	-25%	16%
O=c1oc2ccccc2nc1/C=C(O)/C=C/c1ccc(F)cc1	85*	-1%	44*	?	-8%
COC(=O)c1ccc(COc2ccccc2/C=N/Nc2cccc(C(=O)O)c2)cc1	80*	4%	55*	36%	8%
COCC(C)NC(=O)c1cc(-c2ccccc2OC)on1 (stereo not drawn)	39*	-7%	41*	-5%	80%
SMILES	Shiga inhibitor	LmPK inh	Cycloheximide cs	Pf growth 96h	Pf growth 48h
C/C(=N\Nc1ccccc1)c1c(O)[nH]c(=O)[nH]c1=O	10	1%	8	7%	-21%
COc1ccc(C(=O)N/C(=C\c2cccc3ccccc23)C(=O)NCCc2c[nH]c3ccccc23)cc1OC	20	-4%	10	5.9µM*	2.9µM*
CCOC(=O)c1c(C)[nH]c(C(=O)CN2C(=O)NC(C)(c3ccc4ccccc4c3)C2=O)c1C (stereo not drawn)	-11	-3%	-1	5.2µM*	?
O=C(CN(c1ccc(F)cc1)S(=O)(=O)c1ccc2c(c1)OCCO2)NCc1ccccc1	21	7%	-3	?	/
O=C(Nc1ccc(Br)cc1F)c1cccnc1	86*	-4%	15	102%	82%
COc1cc(C(=O)OCC(=O)NC(=O)NC2CCCCC2)cc(Cl)c1OC	/	/	/	-10%	7%
N#CC1=C(N)Oc2c(ccc3ccccc23)C1c1ccsc1 (stereo not drawn)	57*	4%	20*	225%	48%
O=C(COc1ccc2ccc(=O)oc2c1)NCCCn1ccnc1	28	4%	-4	34%	9%
CCOc1cc(NC(=O)c2ccccn2)c(OCC)cc1NC(=O)c1ccccc1	-18	-5%	0	43%	-14%
CCN(CC)C(=O)CSc1nnc(CCCCCNC(=O)OC(C)(C)C)o1	-14	-1%	-3	10µM*	?
CCOC(=O)CNc1nc(Cl)nc(Nc2ccc(Cl)cc2)n1	-8	4%	-1	2%	0%
O=C(O)C1CCCCC1C(=O)Nc1ccc(F)c(F)c1 (stereo not drawn)	16	-1%	-3	23%	4%
CCOC(=O)/C(=N\Nc1ccccc1)S(=O)(=O)c1ccccc1	25	7%	22	0%	/
Cc1ccnc(Nc2nc(-c3c(C)nc4sccn34)cs2)c1	57	1%	32*	?	3.3µM*
Cc1cccc(N2CCN(C(=O)c3cc(S(=O)(=O)N4CCCC4)cn3C)CC2)c1C	-5	5%	-1	?	9.3µM*
CS(=O)(=O)N1CCN(c2ccccc2NC(=O)c2ccco2)CC1	5	-1%	-4	82%	27%
COC(=O)c1ccccc1NC(=O)Nc1cccs1	-3	8%	-3	0%	0%
COc1ccccc1P(=O)(Cc1ccccc1)c1ccccc1 (stereo not drawn)	-5	-6%	-7	-3%	-5%[0.00184 µM]
COC(=O)Nc1ccc([N+](=O)[O-])cc1OC	-26	-1%	-3	i	26%
COc1ccc(N2CCN(C3CCCN(S(=O)(=O)c4ccc(C)cc4C)C3)CC2)cc1 (stereo not drawn)	-1	-9%	-10	?	?
CCC(C)NC(=O)CN(c1ccc(Cl)c(Cl)c1)S(C)(=O)=O (stereo not drawn)	9	0%	-2	11%	14%
CC(C)(C)OC(=O)N[C@@H](Cc1ccccc1)C(=O)N1CCC(C(=O)N[C@@H](Cc2c[nH]c3ccccc23)C(=O)O)CC1	-12	1%	-1	?	-18%
COC(=O)c1cncn1C(C)c1ccccc1 (stereo not drawn)	1	1%	-1	2.1µM*	?
